Several values for one entry are separate records, joined by “and”; a condition that tells them apart may be missing. Equal values may be shown once. In all, about 2,300 compounds went through this assay and about 1,400 (61%) were called active. Not shown: some 29% with an inconclusive outcome. The call rests on the fitted dose curve; in most records, active means well fitted inhibition curve with a large enough effect; inconclusive means small, poorly fitted or top-dose-only effect, or effect the other way; inactive means no such curve, though single readings can be large or run the other way. So high a share suggests a set chosen from earlier hits. This is one part of the list.
Test: Confirmation screen for delayed death inhibitors of the malarial parasite plastid, 96 hour incubation; further: nearly all actives have a fitted effect of over 60% in size
Conditions: P. falciparum luciferase growth in erythrocytes; series mostly up to 28.7 µM
Source text: The goal of this screen is to discover new antimalarial compounds that act by inhibiting the development of the apicoplast in the malarial parasite Plasmodium falciparum. The biochemical processes that make this organelle essential for erythrocytic stage parasites are not well understood. However, antibiotics, such as azithromycin and tetracycline, which target the apicoplast translational machinery, have a potent antimalarial effect. […] We have developed a cell-based assay that measures parasite growth based on the expression of an integrated copy of a firefly luciferase reporter. To detect small molecules that cause this "delayed death phenotype, erythrocytes infected with the luciferase-expressing parasites were incubated with compounds for either one or two generations, corresponding to 48 and 96 hours, respectively. Compounds that inhibit parasite growth in the second generation, but not the first, should be enriched in antimalarials that target the apicoplast. Growth inhibition is detected by a decrease in luciferase activity. MLPCN Grant: R21 NS059500 Assay Provider: David Fidock and Eric Ekland, Columbia University Keywords: NIH Roadmap, MLPCN, MLI, MLSMR, qHTS, NCGC, qHTS, malaria, luciferase, viability
Four microliters of culture medium (RPMI 1640 with 0.5% w/v Albumax (GIBCO), 24 mM sodium bicarbonate and 10 ug/mL gentamycin) were dispensed by a Multi-drop Combi into white solid 1536-well plates (Grenier) and 23 nL compound was added by a pin tool. Four microliters of infected erythrocytes (2% hematocrit, 0.1% parasitemia final concentration) in culture medium were dispensed and the plates incubated for 96 hours at 37 C in 5% CO2. Two microliters of luciferase detection reagent was added and luminescence was detected by a ViewLux (PerkinElmer) reader
Potency means the concentration at half of the fitted maximal effect.

Row | Structure (SMILES) | Potency
1 | COc1ccc(Cn2c(N)c(C(=O)NCc3ccco3)c3nc4ccccc4nc32)cc1 | 3.98 µM (active)
2 | O=c1oc2ccccc2c(O)c1[C@H]1c2ccc(O)cc2Oc2c1c(=O)oc1ccccc21 | inactive
3 | CN(C)c1ccc(C(=O)N/N=C/C23CC[C@@H](O)CC2(O)CC[C@@H]2[C@@H]3CCC3(C)C(C4=CC(=O)OC4)CCC23O)cc1 (some centres undefined) | 12.6 µM (active)
4 | O=C1NC(=O)N(c2ccccc2)C(=O)/C1=C/C=C/c1ccco1 | inactive
5 | CC(C)c1ccc(N2C(=O)NC(=O)/C(=C\C=C\c3ccco3)C2=O)cc1 | inactive
6 | Cc1cc2ccccn2c1C(C[N+](=O)[O-])c1c(F)cccc1Cl (centres undefined) | 12.6 µM (active)
7 | CC[C@H]1CN2CCc3cc(OC)c(OC)cc3C2C[C@@H]1C[C@H]1NCCc2cc(OC)c(OC)cc21 (some centres undefined) | 0.0501 µM (active)
8 | C[n+]1c(-c2ccccc2)cc(-c2ccc(Cl)cc2)cc1-c1ccccc1 | 0.891 µM (active)
9 | CC1=CC2/C=C(\C)CCC(O)C(O)/C=C/C(=O)C23C(=O)NC(CC(C)C)C3C1C (centres undefined) | 12.6 µM (active)
10 | C[C@@H]1CC[C@H]2[C@@H](C)C(=O)O[C@@H]3O[C@@]4(C)CC[C@@H]1[C@]32OO4 | 0.0398 µM (active)
11 | CN1C2CCC1/C(=C/c1ccccn1)C(=O)/C2=C\c1ccccn1 | 0.158 µM (active)
12 | Fc1ccc(C[n+]2c(-c3ccccc3)cc(-c3ccccc3)cc2-c2ccccc2)cc1 | 2 µM (active)
13 | CCC(C(=O)N1CCC2(CC1)OCCO2)n1c2ccccc2c2nc(=O)cc(C)n21 (centres undefined) | 11.2 µM (active)
14 | COc1ccc(-c2cc(-c3ccccc3)[n+](C)c(-c3ccccc3)c2)cc1 | 2 µM (active)
15 | COC(=O)c1nc(-c2ccc3c(n2)C(=O)C(N)=C(OC)C3=O)c(N)c(-c2ccc(OC)c(OC)c2O)c1C | 0.251 µM (active)
16 | CCCNS(=O)(=O)c1ccc(OCC(=O)N2CCN(Cc3ccc4c(c3)OCO4)CC2)c(C)c1 | 11.2 µM (active)
17 | C[C@@H]1CC[C@H]2[C@@H](C)C(=O)O[C@@H]3OC4(C)CC[C@@H]1C32OO4 (some centres undefined) | 0.0398 µM (active)
18 | CC[C@H]1CN2CCc3cc(OC)c(OC)cc3[C@@H]2C[C@@H]1C[C@H]1NCCc2cc(OC)c(OC)cc21 | 0.224 µM (active)
19 | C=C1C(O)[C@@H]2O[C@]3(CC[C@H](/C=C/C(C)[C@@H]4CC(C)=CC5(O[C@H](C[C@@](C)(O)C(=O)O)CCC5O)O4)O3)CC[C@H]2O[C@@H]1C(O)CC(C)[C@H]1OC2(CCCCO2)CCC1C (some centres undefined) | 0.0631 µM (active)
20 | CCn1c(=O)oc2cc(NC(=O)CCl)ccc21 | 2 µM (active)

Row | Structure (SMILES) | Potency
21 | Oc1ccc(-[n+]2c(-c3ccccc3)cc(-c3ccccc3)cc2-c2ccccc2)cc1 | 0.0794 µM (active)
22 | COC(=O)C1=C(c2ccccc2OCc2ccccc2)C[C@@H]2CC[C@H]1N2C(=O)NCCOc1ccc(OC)cc1 | 12.6 µM (active)
23 | O=C(NC1CC2CCCC(C1)N2)c1ccccc1 (centres undefined) | 5.01 µM (active)
24 | C=C1C(=O)O[C@@H]2C[C@@H](C)[C@@H]3C=CC(=O)[C@@]3(C)[C@@H](OC(=O)CC(=O)O[C@H]3[C@@H]4C(=C)C(=O)O[C@@H]4C[C@@H](C)[C@@H]4C=CC(=O)[C@]43C)[C@H]12 | 0.0282 µM (active)
25 | Cc1ccc(C(C)C)c(OCC(=O)N2CCN(Cc3nc4cc([N+](=O)[O-])ccc4n3C)CC2)c1 | inactive
26 | O=[N+]([O-])c1cccc2c([As](=O)(O)O)cccc12 | 1.12 µM (active)
27 | CC12CC[C@H]3[C@@H](CCC4(O)C[C@H](O)CCC34/C=N/NC(=O)c3ccccc3F)C1(O)CCC2C1=CC(=O)OC1 (some centres undefined) | inactive
28 | CN1C[C@H](C(=O)N[C@]2(C)O[C@@]3(O)[C@@H]4CCCN4C(=O)[C@H](Cc4ccccc4)N3C2=O)C[C@@H]2c3cccc4[nH]cc(c34)C[C@H]21 | 2.24 µM (active)
29 | C[C@@H]1C[C@@H]([C@H](O)CC2CC(=O)NC(=O)C2)C(=O)[C@@H](C)C1 | 0.794 µM (active)
30 | C=CCn1c(O)c(N=Nc2c(C)n(C)n(-c3ccccc3)c2=O)c(=O)[nH]c1=S | 6.31 µM (active)
31 | C/C1=C\[C@@H](C)C/C=C/[C@H]2[C@@H]3O[C@]3(C)[C@@H](C)[C@H]3[C@H](Cc4c[nH]c5ccccc45)NC(=O)[C@]32C(=O)/C=C/C(=O)[C@@H]1O | 0.891 µM (active)
32 | CC(C)CCOP(N)(=O)Oc1ccccc1 (centres undefined) | 3.98 µM (active)
33 | Cn1c(O)c(C=NC2C(=O)C3(C)CCC2C3(C)C)c(=O)n(C)c1=O (centres undefined) | inactive
34 | COc1ccc(-n2c(C)cc(C(=O)C[N+]34CCN(CC3)CC4)c2C)cc1 | 12.6 µM (active)
35 | C=C1C(=O)O[C@@H]2C[C@@H](C)[C@@H]3C=CC(=O)[C@@]3(C)[C@@H](O)[C@H]12 | 2 µM (active)
36 | O=C1/C(=C/c2ccccc2)C[C@@]2(O)[C@H]3Cc4ccc(O)c5c4[C@@]2(CCN3CC2CC2)C1O5 (some centres undefined) | 5.01 µM (active)
37 | C[n+]1c2cc(N)ccc2cc2ccc(N)cc21 | 0.562 µM (active)
38 | O=C(CN1CC=C(c2ccccc2)CC1)NC(=O)NCc1ccccc1 | inactive
39 | O=C(CCl)Nc1nccs1 | 6.31 µM (active)
40 | CC[C@H]1CN2CCc3cc(OC)c(OC)cc3[C@H]2C[C@@H]1C[C@@H]1NCCc2cc(OC)c(OC)cc21 | 0.501 µM (active)

Row | Structure (SMILES) | Potency
41 | CC[n+]1c(-c2ccccc2)c2cc(N)ccc2c2ccc(N)cc21 | 0.0282 µM (active)
42 | C[C@@H]1CC2(CCCC[N+]2(C)C)C[C@H]1C | 14.1 µM (active)
43 | CCOc1cc2c(cc1OCC)-n1cccc1C(c1ccccc1F)NC2 (centres undefined) | 5.01 µM (active)
44 | CCN(CC)Cc1cc(Nc2ccnc3cc(Cl)ccc23)ccc1O | 89.1 nM (active) and 22.4 nM (active)
45 | O=C(/C=C/c1cccs1)c1cc(Cl)ccc1OC(=O)N1CCOCC1 | 11.2 µM (active)
46 | CCOP(=O)(OCC)C(O)c1ccc(OC)cc1OC (centres undefined) | inactive
47 | CC(C)c1oc(=O)cc2c1[C@@H](O)[C@H]1OC(=O)[C@@]3(C)CC[C@@H](O)[C@@]2(C)C13 (some centres undefined) | 7.94 µM (active)
48 | CC(=O)N1CC(=O)Nc2ccc(Cl)cc2C1c1ccccc1 (centres undefined) | inactive
49 | C[C@H]1C[C@@H](C)C(=O)[C@@H]([C@H](O)CC2CC(=O)NC(=O)C2)C1 | 0.0316 µM (active)
50 | COc1cc(C(=O)N/N=C/C23CC[C@@H](O)CC2(O)CC[C@@H]2[C@@H]3CCC3(C)C(C4=CC(=O)OC4)CCC23O)ccc1O (some centres undefined) | inactive
51 | C[C@@H]1O[C@@H](O[C@H]2C[C@@H](O)[C@]3(CO)[C@@H]4C(CC[C@]3(O)C2)[C@@]2(O)CC[C@H](C3COC(=O)C3)[C@@]2(C)C[C@H]4O)[C@H](O)[C@H](O)[C@H]1O (some centres undefined) | inactive
52 | Cc1ccc(-c2nc(NC(=O)c3ccc(S(=O)(=O)N(CCC#N)CCC#N)cc3)sc2-c2ccccc2)cc1 | 11.2 µM (active)
53 | Cc1ccc(N2C(=O)NC(=O)/C(=C\C=C\c3ccco3)C2=O)cc1 | inactive
54 | CN1CCc2cc3c(c4c2C1Cc1ccccc1-4)OCO3 (centres undefined) | 0.562 µM (active)
55 | C[C@@H]1C[C@@H]2O[C@H]2/C=C\C=C\C(=O)Cc2c(Cl)c(O)cc(O)c2C(=O)O1 | 7.08 µM (active)
56 | Cn1c(=O)oc2cc(NC(=O)CCl)ccc21 | 0.794 µM (active)
57 | COc1cccc(-n2c(CN3CCN(C)CC3)nc3ccc([N+](=O)[O-])cc3c2=O)c1 | 15.8 µM (active)
58 | CC(C)(C)C(=O)C(Oc1ccc(Cl)cc1)n1ccnc1 (centres undefined) | 14.1 µM (active)
59 | C=C[C@H]1CN2CC[C@H]1C[C@@H]2[C@@H](O)c1ccnc2ccccc12 | 0.199 µM (active)
